# Source: PubChem BioAssay (NCATS)
# Values joined by “and” are separate entries in the source; they are usually repeats but may differ in a detail not shown here. Equal entries are not always repeated. Inconclusive results are not listed. This is one part of the list. Where a call stands in place of a potency, no number is given. Active and inactive are the calls of the source. The call rests on the fitted dose curve; in most records, active means well fitted curve in the direction sought with a large enough effect; inconclusive means small, poorly fitted or top-dose-only effect, or another doubt; inactive means no such curve, though single readings can be large; an effect the other way counts as inactive or inconclusive.
# Legend:
# [1] = molecular target: Arylsulfatase A (Homo sapiens) (UniProt P15289); test: qHTS screen for enhancers of Arylsulfatase A (ASA1): LOPAC Validation Assay (AID 720538); further: potency means the concentration at half of the fitted maximal effect
# Chain of Arylsulfatase A (Homo sapiens) (P15289 whole entry, looked up): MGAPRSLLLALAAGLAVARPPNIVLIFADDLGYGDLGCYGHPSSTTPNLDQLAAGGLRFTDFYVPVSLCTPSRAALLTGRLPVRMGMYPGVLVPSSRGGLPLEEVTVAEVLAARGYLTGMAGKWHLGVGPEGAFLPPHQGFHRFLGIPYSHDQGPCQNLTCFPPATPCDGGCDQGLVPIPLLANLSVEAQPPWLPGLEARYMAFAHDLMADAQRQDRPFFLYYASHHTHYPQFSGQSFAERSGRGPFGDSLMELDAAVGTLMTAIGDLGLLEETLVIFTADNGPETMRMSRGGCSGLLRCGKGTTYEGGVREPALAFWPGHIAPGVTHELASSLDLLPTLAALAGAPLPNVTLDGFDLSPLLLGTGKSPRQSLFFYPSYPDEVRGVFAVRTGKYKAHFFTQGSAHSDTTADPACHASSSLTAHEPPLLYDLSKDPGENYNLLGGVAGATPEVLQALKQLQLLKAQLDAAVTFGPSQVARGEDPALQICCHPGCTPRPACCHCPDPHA
# In short: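 Enhancer assay in patient-derived MLD fibroblasts carrying ASA-I179S: 48 h compound exposure at 37 C, then 14 h room-temperature pNCS turnover (0.5 mM final) in lysis buffer. Read by fluorescence at 525/598 nm after NaOH stop.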
# [2] = qHTS for compounds that reverse cellular toxicity of Amyloid beta (A-beta) peptide in yeast: LOPAC Validation Assay (AID 720559); settings: Potency: rescue of growth toxicity
# In short: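 Rescue of A-beta toxicity was scored as yeast growth by 600 nm absorbance after 48 hr at 30 C with compound. Normalization used DMSO (negative) and equimolar ferric chloride plus clioquinol (positive).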
# [3] = qHTS for Activators of Parkin Expression: LOPAC Validation Assay (NLuc Reporter) (AID 720572)
# In short: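 Neuronal cells with a Parkin promoter-driven FLuc/NLuc coincidence reporter were treated 24 h at 37 C in 7-point dose response (LOPAC). NLuc luminescence read after FLuc; signals normalized to DMSO and positive control (100%).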
# [4] = molecular target: DNA polymerase iota (Homo sapiens) (UniProt Q9UNA4); test: qHTS for Inhibitors of Polymerase Iota: Confirmatory Assay for Cherry-picked Compounds (AID 720496); settings: Pol iota primer extension, TAMRA/BHQ fluorescence; further: potency means the concentration at half of the fitted maximal effect
# Chain of DNA polymerase iota (Homo sapiens) (Q9UNA4 whole entry, looked up): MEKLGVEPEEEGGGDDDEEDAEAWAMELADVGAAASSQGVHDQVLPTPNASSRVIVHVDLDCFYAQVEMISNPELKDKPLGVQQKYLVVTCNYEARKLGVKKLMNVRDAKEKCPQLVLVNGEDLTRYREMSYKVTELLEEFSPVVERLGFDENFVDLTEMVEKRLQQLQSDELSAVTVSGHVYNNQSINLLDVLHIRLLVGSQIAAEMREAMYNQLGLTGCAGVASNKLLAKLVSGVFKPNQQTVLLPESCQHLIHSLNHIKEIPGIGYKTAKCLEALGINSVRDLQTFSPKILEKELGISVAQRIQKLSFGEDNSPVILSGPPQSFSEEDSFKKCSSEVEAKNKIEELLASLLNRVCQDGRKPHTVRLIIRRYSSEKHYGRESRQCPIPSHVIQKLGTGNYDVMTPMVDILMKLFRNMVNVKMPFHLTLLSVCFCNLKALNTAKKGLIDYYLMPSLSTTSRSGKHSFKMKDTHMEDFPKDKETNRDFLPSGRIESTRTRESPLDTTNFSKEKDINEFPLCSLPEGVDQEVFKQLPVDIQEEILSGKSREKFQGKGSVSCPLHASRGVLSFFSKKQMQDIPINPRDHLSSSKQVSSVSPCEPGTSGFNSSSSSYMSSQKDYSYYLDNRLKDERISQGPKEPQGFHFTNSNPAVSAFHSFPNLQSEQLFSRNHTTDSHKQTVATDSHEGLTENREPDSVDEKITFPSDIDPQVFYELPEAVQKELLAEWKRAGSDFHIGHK
# In short: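 Buffer-only wells, without enzyme, serve as negative control. Test wells hold 10 nM Pol iota preincubated 15 min with compound before 50 nM final fluorogenic DNA substrate is added; signal is read at 0 and 10 min.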
# [5] = molecular target: DNA polymerase kappa (Homo sapiens) (UniProt Q9UBT6); test: qHTS for Inhibitors of Polymerase Kappa: Confirmatory Assay for Cherry-picked Compounds (AID 720501); settings: purified Pol-kappa, fluorescent strand-displacement substrate; further: potency means the concentration at half of the fitted maximal effect
# Chain of DNA polymerase kappa (Homo sapiens) (Q9UBT6 whole entry, looked up): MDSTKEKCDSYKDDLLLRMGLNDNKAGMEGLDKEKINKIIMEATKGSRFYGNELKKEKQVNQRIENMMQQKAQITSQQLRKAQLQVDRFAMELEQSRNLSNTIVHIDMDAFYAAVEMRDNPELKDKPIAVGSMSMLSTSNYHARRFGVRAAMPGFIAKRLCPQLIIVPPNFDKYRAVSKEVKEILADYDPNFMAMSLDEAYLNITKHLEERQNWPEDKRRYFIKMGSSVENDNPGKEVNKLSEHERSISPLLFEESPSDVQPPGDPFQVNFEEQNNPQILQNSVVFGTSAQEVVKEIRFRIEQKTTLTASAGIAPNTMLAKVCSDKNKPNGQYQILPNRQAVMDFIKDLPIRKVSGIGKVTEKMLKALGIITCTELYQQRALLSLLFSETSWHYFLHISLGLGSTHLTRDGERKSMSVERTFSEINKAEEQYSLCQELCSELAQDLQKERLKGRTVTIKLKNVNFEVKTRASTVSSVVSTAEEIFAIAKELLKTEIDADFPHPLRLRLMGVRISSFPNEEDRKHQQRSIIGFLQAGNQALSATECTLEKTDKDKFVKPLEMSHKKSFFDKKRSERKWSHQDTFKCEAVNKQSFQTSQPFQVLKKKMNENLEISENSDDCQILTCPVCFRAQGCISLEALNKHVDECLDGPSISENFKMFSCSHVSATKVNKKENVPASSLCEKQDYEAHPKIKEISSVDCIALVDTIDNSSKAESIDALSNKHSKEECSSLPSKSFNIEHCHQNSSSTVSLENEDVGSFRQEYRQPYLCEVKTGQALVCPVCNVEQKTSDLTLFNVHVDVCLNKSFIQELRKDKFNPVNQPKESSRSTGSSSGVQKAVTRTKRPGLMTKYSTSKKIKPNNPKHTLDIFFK
# In short: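 10 nM human Pol-kappa was preincubated with compound 15 min at room temperature, then 50 nM (final) primer/template substrate with TAMRA-labeled reporter strand and BHQ-2-labeled template added. Fluorescence (Ex 525, Em 598 nm) read at 0 and 10 min.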
# [6] = molecular target: DNA polymerase eta (Homo sapiens) (UniProt Q9Y253); test: qHTS for Inhibitors of Polymerase Eta: Confirmatory Assay for Cherry-picked Compounds (AID 720502); settings: Pol eta primer extension, TAMRA/BHQ fluorescence, 10 min; further: potency means the concentration at half of the fitted maximal effect
# Chain of DNA polymerase eta (Homo sapiens) (Q9Y253 whole entry, looked up): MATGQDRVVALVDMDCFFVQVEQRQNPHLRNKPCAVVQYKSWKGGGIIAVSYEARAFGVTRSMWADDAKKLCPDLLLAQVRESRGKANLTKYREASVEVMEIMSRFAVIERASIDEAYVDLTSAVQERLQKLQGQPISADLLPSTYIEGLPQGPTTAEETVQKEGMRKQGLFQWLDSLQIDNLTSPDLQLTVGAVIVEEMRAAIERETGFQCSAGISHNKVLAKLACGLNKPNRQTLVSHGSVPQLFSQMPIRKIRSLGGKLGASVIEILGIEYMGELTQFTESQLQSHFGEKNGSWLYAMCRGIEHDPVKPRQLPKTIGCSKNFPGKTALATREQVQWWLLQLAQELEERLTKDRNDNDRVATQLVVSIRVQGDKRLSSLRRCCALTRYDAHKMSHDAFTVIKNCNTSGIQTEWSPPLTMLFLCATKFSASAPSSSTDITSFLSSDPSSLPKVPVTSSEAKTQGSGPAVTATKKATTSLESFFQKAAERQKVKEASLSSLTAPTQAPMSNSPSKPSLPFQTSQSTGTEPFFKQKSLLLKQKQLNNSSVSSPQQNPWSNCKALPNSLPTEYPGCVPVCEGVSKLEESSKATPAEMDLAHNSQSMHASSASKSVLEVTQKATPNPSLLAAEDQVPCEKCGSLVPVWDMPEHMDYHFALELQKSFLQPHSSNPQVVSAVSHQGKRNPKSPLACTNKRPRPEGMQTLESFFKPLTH
# In short: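 Readout: TAMRA dequenching, ex 525/em 598 nm, read at 0 and 10 min. Enzyme: 10 nM human Pol eta, preincubated with compound 15 min RT. Substrate: 50 nM final annealed primer/reporter/template duplex.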
# [7] = qHTS for Activators of Parkin Expression: LOPAC Validation Assay (FLuc Reporter) (AID 720573)
# In short: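 FLuc signal from Parkin-promoter coincidence reporter neuronal cells, normalized to DMSO and positive control (100%). Cells (1,500/well) pre-incubated 24 h, then exposed to LOPAC compounds in 7-point dose response for 24 h at 37 C, 5% CO2.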
smiles,measurement,setting,value
N#C/C(=C\c1ccc(O)c(O)c1)C(=O)NCCCc1ccccc1,Potency,[1],inactive
same,Potency,[2],inactive
same,Potency,[3],inactive
O=C(c1cc(O)c(O)c([N+](=O)[O-])c1)c1ccccc1F,Potency,[1],19 µM (active)
same,Potency,[2],inactive
same,Potency,[3],inactive
CN1C2CC(OC(=O)[C@H](CO)c3ccccc3)CC1C1OC12 (stereo partly drawn),Potency,[1],inactive
same,Potency,[2],inactive
C=C[C@@H]1CN2CC[C@@H]1C[C@H]2[C@H](O)c1ccnc2ccc(OC)cc12,Potency,[1],inactive
same,Potency,[2],inactive
same,Potency,[3],inactive
OC[C@H]1O[C@@H](n2cnc3c(NC4CCCC4)ncnc32)[C@H](O)[C@@H]1O,Potency,[1],inactive
same,Potency,[2],inactive
O=c1[nH]c2cc([N+](=O)[O-])c([N+](=O)[O-])cc2[nH]c1=O,Potency,[1],8.49 µM (active)
same,Potency,[2],inactive
same,Potency,[3],inactive
O=C1NC(=O)/C(=C/c2ccc3nccnc3c2)S1,Potency,[1],inactive
same,Potency,[2],inactive
CCc1c(C(=O)NCCc2ccc(N3CCCCC3)cc2)[nH]c2ccc(Cl)cc12,Potency,[1],inactive
same,Potency,[2],inactive
same,Potency,[3],inactive
CN1CCc2cc(NC(=O)Nc3cccnc3)ccc21,Potency,[1],inactive
same,Potency,[2],inactive
O=C(O)c1cc(=O)c2ccccc2[nH]1,Potency,[1],inactive
same,Potency,[2],inactive
Cc1ccc(O)c(N=Nc2ccccc2)n1,Potency,[1],inactive
same,Potency,[2],inactive
same,Potency,[3],inactive
CCN(CC)c1ncnc2c1ncn2[C@@H]1O[C@H](COP(=O)(O)OP(=O)(O)C(Br)(Br)P(=O)(O)O)[C@@H](O)[C@H]1O,Potency,[1],inactive
same,Potency,[2],inactive
same,Potency,[3],inactive
O=C(CCCCCN1CCN(c2ccccc2-c2ccccc2)CC1)NC1CCCc2ccccc21 (stereo not drawn),Potency,[1],inactive
same,Potency,[2],inactive
same,Potency,[3],inactive
Oc1cc(O)cc(/C=C/c2ccc(O)c(O)c2)c1,Potency,[1],23.9 µM (active)
same,Potency,[2],inactive
COc1ccc(/C=C/C(=O)Nc2ccccc2C(=O)O)cc1OC,Potency,[1],6.75 µM (active)
same,Potency,[2],inactive
O=c1[nH]c2cc(Cl)c(Cl)cc2[nH]c1=O,Potency,[1],inactive
same,Potency,[2],inactive
N#C/C(=C\c1c[nH]c2ccccc12)C(=O)c1ccc(O)c(O)c1,Potency,[1],inactive
same,Potency,[2],inactive
OC[C@H]1O[C@@H](n2cnc3c(NC4CCCCC4)ncnc32)[C@H](O)[C@@H]1O,Potency,[1],inactive
same,Potency,[2],inactive
same,Potency,[3],inactive
C#C[C@]1(O)CC[C@H]2[C@@H]3CCC4=Cc5oncc5CC4(C)[C@H]3CCC21C (stereo partly drawn),Potency,[1],inactive
same,Potency,[2],inactive
same,Potency,[3],inactive
CN(C)c1ccc(/C=C2\C(=O)Nc3ccccc32)cc1,Potency,[1],inactive
same,Potency,[2],inactive
same,Potency,[3],inactive
CN1CCc2ccccc2Cc2[nH]c3ccccc3c2CC1,Potency,[1],inactive
same,Potency,[2],inactive
same,Potency,[3],inactive
CCCCCCCCCCCCCCCCCCNC(=O)OCC(COP(=O)([O-])OCC[n+]1ccsc1)OC (stereo not drawn),Potency,[1],inactive
same,Potency,[2],inactive
O=[N+]([O-])c1ccc(CSc2ncnc3c2ncn3[C@@H]2O[C@H](CO)[C@@H](O)[C@H]2O)cc1,Potency,[1],inactive
same,Potency,[2],inactive
same,Potency,[3],inactive
C[C@@H](NC(=O)/C(C#N)=C/c1ccc(O)c(O)c1)c1ccccc1,Potency,[1],inactive
same,Potency,[2],inactive
CO/N=C(\C(=O)N[C@@H]1C(=O)N2C(C(=O)O)=C(COC(C)=O)CS[C@H]12)c1csc(N)n1 (stereo in doubt),Potency,[4],18.9 µM (active)
same,Potency,[5],9.47 µM (active) and 8.44 µM (active)
same,Potency,[6],15.1 µM (active) and 19 µM (active) and 8.49 µM (active)
Clc1ccc(N2CCN(Cc3cc4ccccn4n3)CC2)cc1,Potency,[1],inactive
same,Potency,[2],inactive
same,Potency,[3],inactive
NC(=O)C1=CN(C2OC(COP(=O)(O)OP(=O)(O)OC[C@H]3O[C@@H](n4cnc5c(N)ncnc54)[C@H](OP(=O)(O)O)[C@@H]3O)C(O)C2O)C=CC1 (stereo partly drawn),Potency,[1],inactive
same,Potency,[2],inactive
same,Potency,[3],inactive
CC(COc1ccc(/C=C/c2ccccc2)cc1)[N+](C)(C)C (stereo not drawn),Potency,[1],inactive
same,Potency,[2],inactive
same,Potency,[3],inactive
CC(C)NC[C@H](O)COc1cccc2[nH]ccc12,Potency,[1],inactive
same,Potency,[2],inactive
same,Potency,[3],inactive
CCNC(=O)[C@H]1O[C@@H](n2cnc3c(N)nc(NCCc4ccc(CCC(=O)O)cc4)nc32)[C@H](O)[C@@H]1O,Potency,[1],inactive
same,Potency,[2],inactive
same,Potency,[3],inactive
O=C(c1ccc(OCCCc2cnc[nH]2)cc1)C1CC1,Potency,[1],inactive
same,Potency,[2],inactive
same,Potency,[3],inactive
CO/S(=N\S(=O)(=O)c1ccc(Cl)cc1)c1ccc([N+](=O)[O-])cc1 (stereo not drawn),Potency,[1],inactive
same,Potency,[2],inactive
same,Potency,[3],inactive
Cn1c(=O)c2[nH]c(-c3ccccc3)nc2n(C)c1=O,Potency,[1],inactive
same,Potency,[2],inactive
same,Potency,[3],inactive
O=C(/C=C/c1ccc(O)c(O)c1)OCCc1ccccc1,Potency,[1],inactive
same,Potency,[2],inactive
CC[C@@H](C)[C@H]1O[C@]2(CC[C@H]1C)C[C@@H]1C[C@@H](CC=C(C)[C@@H](O[C@H]3C[C@H](OC)[C@@H](O[C@H]4C[C@H](OC)[C@@H](O)[C@H](C)O4)[C@H](C)O3)[C@@H](C)C=CC=C3CO[C@@H]4[C@H](O)C(C)=C[C@@H](C(=O)O1)[C@]34O)O2,Potency,[1],inactive
Cc1nc2sccn2c(=O)c1CCN1CCC(=C(c2ccccc2)c2ccc(F)cc2)CC1,Potency,[1],inactive
same,Potency,[2],inactive
same,Potency,[3],inactive
COc1cc2c(CCNC(C)=O)c[nH]c2cc1Cl,Potency,[1],inactive
same,Potency,[2],inactive
same,Potency,[3],inactive
same,Potency,[7],inactive
O=C(c1ccc(Cl)cc1)N1CCN(c2ccc([N+](=O)[O-])c3ncccc23)CC1,Potency,[1],inactive
same,Potency,[2],inactive
same,Potency,[3],inactive
CNC(=O)[C@H]1O[C@@H](n2cnc3c(NCc4ccc(N)cc4)ncnc32)[C@H](O)[C@@H]1O,Potency,[1],inactive
same,Potency,[2],inactive
same,Potency,[3],inactive
CSc1nc(N)c2ncn([C@@H]3O[C@H](COP(=O)(O)OP(=O)(O)OP(=O)(O)O)[C@@H](O)[C@H]3O)c2n1,Potency,[1],inactive
same,Potency,[2],inactive
same,Potency,[3],inactive
O=C(O)c1cc([N+](=O)[O-])ccc1NCCCc1ccccc1,Potency,[1],inactive
same,Potency,[2],inactive
same,Potency,[3],inactive
same,Potency,[7],inactive
CC(C)ON([C@@H](C(=O)NO)C(C)C)S(=O)(=O)c1ccc(-c2ccccc2)cc1,Potency,[1],inactive
same,Potency,[2],inactive
same,Potency,[3],inactive
same,Potency,[7],inactive
O=C(O)CC[C@@H](C(=O)O)N1C(=O)c2ccccc2C1=O,Potency,[1],inactive
same,Potency,[2],inactive
same,Potency,[3],inactive
same,Potency,[7],inactive
N[C@@H](CC(=O)O)C(=O)O,Potency,[1],inactive
same,Potency,[2],inactive
same,Potency,[3],inactive
same,Potency,[7],inactive
